From PubChem
Arbovirus anti – blocks arbovirus infection | 0.37% of 200,000 active | inhibition, % at 10 µM | arbovirus infection cell-based antiviral screen | AID 1251; in the data active = inhibition above about 30%
S1P3 antagonist – antagonists of human S1P3 receptor; Q99500; CHO S1P3 NFAT-BLA reporter, FRET fluorescence, antagonist mode; inhibition, % at 4.98 µM; 0.27% of 170,000 active; AID 485;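 active = inhibition above the plate cutoff, the mean inhibition of test wells on that plate plus 3 SD, cut at about 28% in these data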;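 note: cells challenged with S1P at its EC80 of 0.8 µM; blue over green emission ratio from cleaved BLA substrate after 4 h stimulation; 0% = S1P-stimulated wells and 100% = unstimulated DMSO-only wells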
S1P4 ag – agonists of human S1P4 receptor; S1P4-expressing cell line, agonist reporter assay; 0.35% of 220,000 active; activation, % at 4.98 µM; in the data active = activation above about 11%;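 note: 0% = DMSO vehicle and 100% = reference agonist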
p97 inhibitor – inhibitors of human p97 ATPase; recombinant p97 ATPase, Kinase-Glo ATP luminescence, 3 h; inhibition, % at 8 µM; P55072; 0.42% of 220,000 active; in the data active = inhibition above about 15%;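 note: 0% = DMSO vehicle and 100% = wells lacking enzyme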
Target sequence (P55072 whole entry, looked up): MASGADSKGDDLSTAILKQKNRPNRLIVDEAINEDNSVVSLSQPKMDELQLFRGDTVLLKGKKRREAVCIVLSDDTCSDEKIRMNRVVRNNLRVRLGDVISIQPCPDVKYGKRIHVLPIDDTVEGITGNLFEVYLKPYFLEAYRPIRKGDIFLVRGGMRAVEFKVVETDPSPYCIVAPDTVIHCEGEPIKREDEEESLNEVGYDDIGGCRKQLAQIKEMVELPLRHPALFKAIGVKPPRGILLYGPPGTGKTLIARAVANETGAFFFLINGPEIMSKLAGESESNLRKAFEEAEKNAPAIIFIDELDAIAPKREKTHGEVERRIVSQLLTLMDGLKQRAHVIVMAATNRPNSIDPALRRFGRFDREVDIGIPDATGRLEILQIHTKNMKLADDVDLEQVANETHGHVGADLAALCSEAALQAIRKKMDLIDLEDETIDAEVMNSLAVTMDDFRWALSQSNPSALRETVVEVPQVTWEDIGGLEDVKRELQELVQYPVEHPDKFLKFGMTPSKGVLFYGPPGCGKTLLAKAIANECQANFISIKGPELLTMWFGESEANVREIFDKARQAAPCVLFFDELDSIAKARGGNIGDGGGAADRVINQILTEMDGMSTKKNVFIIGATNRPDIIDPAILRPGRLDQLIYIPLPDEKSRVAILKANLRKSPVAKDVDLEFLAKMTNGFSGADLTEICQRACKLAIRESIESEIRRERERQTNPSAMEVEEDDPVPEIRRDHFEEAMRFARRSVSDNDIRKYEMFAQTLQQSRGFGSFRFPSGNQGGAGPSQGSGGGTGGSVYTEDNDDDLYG
Redox H2O2 prof – compounds producing H2O2 with reducing agent – biochemical, NIH compound library profiling, artefact control for MLSCN library redox annotation, primary screen | DTT-dependent redox cycling H2O2, phenol red/HRP absorbance; 100% = 100 µM peroxide control, 0% = buffer | activation, % at 10 µM | 0.03% of 200,000 active | AID 878;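 active = activation of at least 50% relative to the plate's high and low controls in the primary single-dose screen; inactive = activation below 50%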;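 note: compound incubated with DTT at 0.8 mM final as the reducing agent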
S1P4 antag – blocks the human S1P4 receptor. 0.26% of 220,000 active. inhibition, % at 4.98 µM. S1P4-expressing cells, antagonist mode, reporter read-out; in the data active = inhibition above about 29%;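 note: 0% = wells stimulated with agonist and 100% = vehicle wells without agonist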
* hit, by the source's call. An excerpt weighted towards active compounds, which were near 1.6% of everything screened.

O=c1c(O)c(-c2ccc(O)cc2O)oc2cc(O)cc(O)c12 was read as Arbovirus anti 1, S1P3 antagonist 1, S1P4 ag 1, p97 inhibitor 49*, Redox H2O2 prof 0 and S1P4 antag -1.
For CC(=O)Nc1ccnc(-c2cccnc2)n1 the results were Arbovirus anti 13, S1P4 ag -2, p97 inhibitor 3, Redox H2O2 prof -1 and S1P4 antag -15.
Screening COc1ccccc1-c1cc(C(F)(F)F)nc(N2CCCC2)n1 returned Arbovirus anti -10, S1P4 ag 2, p97 inhibitor -7, Redox H2O2 prof -2 and S1P4 antag -18.
CC1COC(=O)C(NNc2ccc(Cl)c(Cl)c2)=N1 (stereo unspecified) was read as Arbovirus anti -24, S1P3 antagonist 3, S1P4 ag 3, p97 inhibitor 3, Redox H2O2 prof 5 and S1P4 antag 0.
For O=c1[nH]c2ccc(S(=O)(=O)Nc3ccc(-c4nnc5n4CCCCC5)cc3)cc2o1 the results were Arbovirus anti 5, S1P3 antagonist 66*, S1P4 ag -1, p97 inhibitor 6, Redox H2O2 prof 2 and S1P4 antag -1.
Screening CC(C)[C@@H]1NC(=O)c2cc([N+](=O)[O-])cc(I)c2NCC[C@@H](C(N)=O)NC(=O)[C@H](CO)NC1=O returned Arbovirus anti -12, S1P3 antagonist -10, S1P4 ag 2, p97 inhibitor 18*, Redox H2O2 prof 1 and S1P4 antag -6.
`CCc1cccc(NC(=O)CCCCCC2NC(=O)NC2C)c1` (stereo unspecified) gave Arbovirus anti -1, S1P3 antagonist -12, S1P4 ag 0, p97 inhibitor 3, Redox H2O2 prof 0 and S1P4 antag 6.
For O=C(Cc1cccs1)Nc1cccc(C(=O)Nc2ccco2)c1 the results were Arbovirus anti -36, S1P3 antagonist 52*, S1P4 ag -3, p97 inhibitor -1, Redox H2O2 prof 0 and S1P4 antag -20.
`CCCc1cc(=O)[nH]c(SCC(=O)NC)n1` gave Arbovirus anti 72*, S1P4 ag -1, p97 inhibitor -1, Redox H2O2 prof -8 and S1P4 antag -4.
Cc1ccc(S(=O)(=O)N[C@H](C(=O)Oc2ccc3c(C(F)(F)F)cc(=O)oc3c2)c2ccccc2)cc1 was read as Arbovirus anti 9, S1P4 ag 1, p97 inhibitor 3, Redox H2O2 prof -3 and S1P4 antag 41*.
Cc1nn(C(C)C(=O)c2cccc(Cl)c2)c(C)c1[N+](=O)[O-] (stereo unspecified) was read as Arbovirus anti 7, S1P3 antagonist -5, S1P4 ag -2, p97 inhibitor 1, Redox H2O2 prof -1 and S1P4 antag -6.
COCCN1C(=O)/C(=C/c2ccc(Oc3ccc([N+](=O)[O-])cn3)c(OC)c2)SC1=Nc1ccccc1 was read as Arbovirus anti 32*, S1P4 ag -2, p97 inhibitor 0, Redox H2O2 prof 2 and S1P4 antag -10.
For Cc1cccc(NC(=O)c2c(O)c3cccc4c3n(c2=O)CC4)c1 the results were S1P4 ag 4, p97 inhibitor 5, Redox H2O2 prof 10 and S1P4 antag 5.
Screening Cc1ccc2[nH]c(-c3ccccc3)cc(=O)c2c1 returned Arbovirus anti -12, S1P3 antagonist 60*, S1P4 ag 2, p97 inhibitor -2, Redox H2O2 prof 0 and S1P4 antag 25.
`CC(C)CN(C(=O)COC(=O)c1cc2ccccc2oc1=O)C1CCS(=O)(=O)C1` (stereo unspecified) gave Arbovirus anti 14, S1P3 antagonist -13, S1P4 ag 0, p97 inhibitor 4, Redox H2O2 prof -2 and S1P4 antag -1.
For Cc1cc(C)nc(NC(=O)/C=C/c2ccccc2Cl)n1 the results were Arbovirus anti -34, S1P4 ag -1, p97 inhibitor 1, Redox H2O2 prof 3 and S1P4 antag 4.
CCC(CC)C(=O)NCCCN1CCOCC1 was read as Arbovirus anti 6, S1P3 antagonist -7, S1P4 ag 0, p97 inhibitor 9, Redox H2O2 prof -1 and S1P4 antag -12.
C=CCSc1nc2c(sc3nc(C)cc(C)c32)c(=O)[nH]1 was read as Arbovirus anti 65*, S1P4 ag 0, p97 inhibitor -3, Redox H2O2 prof 2 and S1P4 antag -5.
For CN1C(=O)/C(=C/c2ccc(-c3ccccc3[N+](=O)[O-])o2)SC1=Nc1ccc(Cl)c(C(=O)O)c1 the results were Arbovirus anti -7, S1P3 antagonist -12, S1P4 ag -1, p97 inhibitor 5, Redox H2O2 prof 0 and S1P4 antag -3.
`Cc1cccc(-n2c3nc(=O)[nH]c(=O)c-3cc3cc([N+](=O)[O-])ccc32)c1` gave Arbovirus anti 38*, S1P3 antagonist 3, S1P4 ag 1, p97 inhibitor 9, Redox H2O2 prof 0 and S1P4 antag 4.
Screening COc1ccc2nc(NC(=O)C3=NN(c4ccccc4)C(=O)CC3)sc2c1 returned Arbovirus anti 48*, S1P3 antagonist -6, S1P4 ag 7, p97 inhibitor 5, Redox H2O2 prof 1 and S1P4 antag -26.
`N#Cc1c(-c2ccccc2)nc(SCC(=O)N(c2ccccc2)c2ccccc2)[nH]c1=O` gave Arbovirus anti 33*, S1P3 antagonist -14, S1P4 ag -2, p97 inhibitor -5, Redox H2O2 prof 0 and S1P4 antag -6.
`CCOc1ccc(-n2c(=O)[nH]c3sc4c(c3c2=O)CCCC4)cc1` gave Arbovirus anti 40*, S1P3 antagonist -20, S1P4 ag 0, p97 inhibitor -7, Redox H2O2 prof -1 and S1P4 antag -10.
For CC(C)(C)c1cc(C(F)(F)F)nc(SCCCNC(=O)c2ccco2)n1 the results were Arbovirus anti 5, S1P3 antagonist 59*, S1P4 ag 0, p97 inhibitor -11, Redox H2O2 prof 0 and S1P4 antag -8.
Screening CC1=CSC2=NC(=O)/C(=C\c3cccn3-c3ccc([N+](=O)[O-])cc3)C(=N)N12 returned Arbovirus anti -13, S1P3 antagonist -2, S1P4 ag 0, p97 inhibitor -3, Redox H2O2 prof 0 and S1P4 antag -19.
For Cc1noc(C)c1COc1ccc(C(=O)OCC(N)=O)cc1 the results were Arbovirus anti 3, S1P3 antagonist -25, S1P4 ag 1, p97 inhibitor -2, Redox H2O2 prof -2 and S1P4 antag -1.
Screening O=C(Nc1ccccc1)N1CCN(S(=O)(=O)c2ccccc2)CC1 returned Arbovirus anti 2, S1P3 antagonist -9, S1P4 ag 2, p97 inhibitor -3, Redox H2O2 prof 0 and S1P4 antag -19.
Screening O=[N+]([O-])/C=C/c1c(OCc2ccccc2)ccc2ccccc12 returned Arbovirus anti -36, S1P4 ag 2, p97 inhibitor 9, Redox H2O2 prof 1 and S1P4 antag 15.
